Assay in all cases: NCI-60 one-dose screen, 48 h (100 = growth as untreated, 0 = no growth, -100 = all killed)
Common to all, as to settings: 10 µM unless noted

For experiment [1], the system named is NCI-H23 lung.
In experiment [2] the test system is NCI-H226 lung.
In experiment [3] the test system is NCI-H322M lung.
Experiment [4] concerns HOP-62 NSCLC.
The test system of experiment [5] is NCI-H460 lung.
Experiment [6] deals with HOP-92 NSCLC.
The subject of experiment [7] is NCI-H522 lung.
For experiment [8], the system named is A549/ATCC NSCLC.
Experiment [9] deals with 786-0 renal.
Experiment [10] relates to COLO 205 colon.
In experiment [11] the test system is DU-145 prostate.
In experiment [12] the test system is K-562 leukemia.
The test system of experiment [13] is MALME-3M melanoma.
In experiment [14] the test system is MDA-MB-231 breast.
For experiment [15], the system named is RXF 393 renal.
Experiment [16] concerns SF-268 CNS.
The test system of experiment [17] is SF-295 CNS.
The subject of experiment [18] is SF-539 CNS.
Experiment [19] deals with UACC-257 melanoma.
In experiment [20] the test system is M14 melanoma.

This is part of a sample that, as a whole, favours compounds with a hit. Of some 83,000 tested, about 20% had one in any assay.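 Cell lines were cultured in 96-well plates, exposed to a single compound concentration, and assessed for percent growth 48 hours later.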 Unmarked numbers belong to inactive results. Active and inactive are the calls of the source. Rule for the calls: active = growth percent below 10; inactive = the rest.

As to `Cn1nc(C(F)(F)F)c(-c2cc(C(F)(F)F)cc(C(F)(F)F)c2)c1-c1ccc(OCc2ccc(Cl)cc2)cc1O`, the growth in experiment [1] is 0.56% (active); in [2], 13.9%; in [3], 5.67% (active); in experiment [4] it was -9.87% (active); in experiment [5] it was -10.4% (active); in experiment [6] it was -20.1% (active). Besides, the growth in experiment [7] is -9.19% (active); in experiment [8], 10.5%; in experiment [9], 2.41% (active); in experiment [10], -90.7% (active); in experiment [11] it was 20.6%; in experiment [12], 1.63% (active). In addition, the growth was -15.9% (active) in experiment [13]; -31.5% (active) in [14]; -14.5% (active) in [15]; 16.6% in experiment [16]; -22.6% (active) in experiment [17]; 2.13% (active) in experiment [18]. Also, the growth was -7.16% (active) in experiment [19] and 6.3% (active) in experiment [20].
Consider `O=C(Nc1nc(-c2ccccc2)cs1)c1cc(-c2ccc(Br)cc2)nc2ccccc12`, for which the growth in experiment [1] is 51.6%; in experiment [2] it was 46.3%; in [3], 81.5%; in experiment [4] it was 57.1%; in experiment [5] it was 31.3%; in experiment [6] it was 6.1% (active). Also, the growth in experiment [7] was 43.5%; in experiment [8], 36.5%; in [9], 65.4%; in experiment [10], 56.2%; in experiment [11], 68.7%; in experiment [12], 24.3%. Further, the growth in experiment [13] was 112%; in [14], 57.8%; in experiment [15] it was 65.7%; in experiment [16], 53.8%; in [17] it was 49.9%; in experiment [18], 63%. Also, the growth in experiment [19] was 56%; in experiment [20] it was 75.3%.
`Cc1nc2sc(C(=O)Nc3ccccc3)c(N)c2cc1C(C)O` (stereo not given): the growth in experiment [1] was 39%; in [2] it was 108%; in experiment [3], 49.9%; in experiment [4] it was 30.1%; in experiment [5] it was 11.2%; in experiment [6], 73%. Also, the growth is 18.3% in experiment [7]; 25.6% in [8]; 31.1% in [9]; 6.99% (active) in experiment [10]; 18.3% in experiment [11]; 16.3% in [12]. Moreover, the growth in experiment [13] was 64.2%; in experiment [14] it was 51.4%; in experiment [15], 12.7%; in experiment [16], 53.4%; in experiment [17] it was 21.9%; in experiment [18] it was 6.49% (active). In addition, the growth was 64% in experiment [19] and 16.2% in experiment [20].
On to `COc1ccc(-c2nc(C#N)c(NCC(c3ccco3)N3CCCC3)o2)cc1` (stereo not given), for which the growth was 53.7% in experiment [1]; 101% in [2]; 43.3% in experiment [3]; 47.1% in experiment [4]; 24.1% in experiment [5]; 58.2% in experiment [6]. The growth in [7] was 30.6%; in [8], 43.7%; in experiment [9], 34%; in [10] it was 19.9%; in [11], 49.2%; in experiment [12], 20.6%. The growth in experiment [13] is 51.2%; in experiment [14], 77.8%; in experiment [15], 14.8%; in experiment [16], 52.3%; in [17], 24.2%; in experiment [18], 23.7%. Besides, the growth in experiment [19] was 55.2%; in [20], 12.6%.
Take `CCCNc1nc(C)[nH]c(=O)c1S`: the growth in [1] is 102%; in experiment [2] it was 122%; in experiment [3] it was 85.3%; in experiment [4], 119%; in [5] it was 111%; in experiment [6], -2.9% (active). In addition, the growth is 91% in experiment [7]; 110% in experiment [8]; 110% in [9]; 115% in experiment [10]; 91.3% in [11]; 95% in experiment [12]. Moreover, the growth in experiment [13] is 112%; in experiment [14], 103%; in experiment [15], 118%; in [16], 101%; in experiment [17] it was 119%; in experiment [18] it was 115%. The growth in experiment [19] was 108%; in experiment [20], 109%.
Regarding `CC(C)Cc1cc(CNC(=O)C2[C@H]3CN(C(=O)c4ccccc4)C[C@@H]23)nn1-c1ccccc1` (stereo not given in full), the growth in experiment [1] was 96.3%; in experiment [2] it was 94.1%; in experiment [3] it was 95.3%; in experiment [4], 83.4%; in experiment [5], 102%; in experiment [6], 115%. Besides, the growth is 49.4% in experiment [7]; 72.2% in experiment [8]; 99.4% in experiment [9]; 93.1% in experiment [10]; 100% in [11]; 80.9% in experiment [12]. Further, the growth in [13] was 86.6%; in experiment [14], 103%; in [15], 99.8%; in experiment [16], 94.4%; in experiment [17] it was 101%; in [18] it was 96.8%. The growth was 73.4% in [19] and 95.5% in [20].
For the compound `C=CCn1c(CN2CCN(c3cc4c(cc3F)c(=O)c(C(=O)O)cn4C3CC3)CC2)n[nH]c1=S`, the growth was 104% in [1]; 110% in [2]; 88.6% in experiment [3]; 99.8% in [4]; 108% in [5]; 104% in experiment [6]. In addition, the growth in experiment [7] is 87.9%; in experiment [8] it was 101%; in [9] it was 95.6%; in [10], 102%; in experiment [11], 103%; in experiment [12] it was 89.6%. The growth in experiment [13] is 85.4%; in [14], 116%; in experiment [15], 115%; in [16], 97.5%; in experiment [17] it was 101%; in experiment [18] it was 98.8%. For the same compound, the values for the growth in experiment [19] and in [20] were 105% and 107%, respectively.
As to `CCOC(=O)c1c(C)nc2c(c1N)/C(=C/c1ccc[nH]1)C(=O)N2Cc1ccc(C(F)(F)F)cc1`, the growth in [1] is 51.8%; in experiment [2], 38.1%; in [3], 74.4%; in [4] it was 23.6%; in experiment [5], 16.8%; in [6], 41.1%. For the same compound, the growth in experiment [7] was 43.3%; in [8], 48.9%; in [9], 22.9%; in [10] it was 75.6%; in experiment [11], 79.1%; in experiment [12], 63.4%. Also, the growth in [13] was 62.1%; in experiment [14] it was 18.3%; in experiment [15], 48.6%; in experiment [16], 55.5%; in [17], 29.4%; in experiment [18], 40.4%. In addition, the growth in experiment [19] is 77.6%; in experiment [20] it was 69.8%.
For the compound `CCOCCc1c(O)nc(SC)[nH]c1=O`, the growth in [1] was 91.9%; in experiment [2], 92%; in experiment [3] it was 111%; in experiment [4], 93.3%; in [5], 107%; in [6], 99.1%. For the same compound, the growth in [7] was 94.7%; in experiment [8], 103%; in [9], 103%; in experiment [10] it was 105%; in [11] it was 107%; in [12] it was 112%. Moreover, the growth in experiment [13] was 130%; in [14], 111%; in [15] it was 161%; in experiment [16], 116%; in experiment [17] it was 113%; in experiment [18], 93.7%. Also, the growth in experiment [19] was 23.9%; in [20], 98.9%.
Consider `CCOC(=O)c1c(C(F)(F)F)n([O-])c2ccc(Cl)cc2[n+]1=O`, for which the growth is 14.8% in [1]; 3.03% (active) in experiment [2]; 6.75% (active) in [3]; -65.6% (active) in [4]; -78.5% (active) in experiment [5]; -78.2% (active) in experiment [6]. Besides, the growth in experiment [7] is -59.4% (active); in [8], -39.6% (active); in experiment [9] it was -73.8% (active); in experiment [10] it was -59.2% (active); in experiment [11], -95.7% (active); in experiment [12], -57.7% (active). Moreover, the growth is -84.5% (active) in [13]; -39.1% (active) in experiment [14]; -60.6% (active) in experiment [15]; -49.5% (active) in experiment [16]; -86% (active) in [17]; -96.1% (active) in [18]. The growth in experiment [19] is -70.6% (active); in experiment [20], -21.6% (active).
Turning to `CSc1nc(-c2ccco2)c2c(N)[nH]nc2n1`, the growth in [1] is 97.7%; in experiment [2], 102%; in experiment [3], 97.8%; in experiment [4], 84.6%; in experiment [5] it was 97.6%; in [6], 109%. Moreover, the growth is 79.4% in experiment [7]; 100% in [8]; 93.4% in [9]; 123% in [10]; 102% in experiment [11]; 85.6% in experiment [12]. Moreover, the growth in experiment [13] is 119%; in experiment [14] it was 99.1%; in experiment [15] it was 118%; in experiment [16] it was 104%; in experiment [17], 102%; in experiment [18], 97.5%. The growth in [19] is 129%; in experiment [20] it was 120%.
Consider `O=C(O)c1cn(C2CC2)c2cc(N3CCN(C(=O)CSc4nnc(-c5ccc(Cl)cc5)n4-c4ccccc4)CC3)c(F)cc2c1=O`, for which the growth was 96.2% in [1]; 98.8% in experiment [2]; 110% in experiment [3]; 80.7% in experiment [4]; 104% in experiment [5]; 79.6% in experiment [6]. In addition, the growth in experiment [7] is 72.7%; in [8], 94.3%; in experiment [9], 104%; in [10], 109%; in [11], 108%; in [12], 96.1%. For the same compound, the growth was 114% in experiment [13]; 106% in experiment [14]; 113% in [15]; 103% in [16]; 107% in [17]; 105% in [18]. In addition, the growth in [19] was 96.4%; in [20] it was 109%.
As for `C#C[C@@]1(O)[C@@H](CO)O[C@@H](n2cc(-c3ccco3)c3c(N)ncnc32)[C@@H]1O`, the growth is 78.6% in experiment [1]; 70.7% in experiment [2]; 69.5% in experiment [3]; 67.7% in [4]; 52.1% in experiment [5]; 30% in experiment [6]. Besides, the growth in experiment [7] was 61.7%; in experiment [8], 68.5%; in experiment [9], 85.6%; in experiment [10], 46.4%; in experiment [11], 67.9%; in [12], 86.1%. Besides, the growth in experiment [13] was 59.4%; in experiment [14], 102%; in experiment [15], 80.9%; in [16], 83%; in [17], 76.9%; in experiment [18], 46%. Besides, the growth in experiment [19] was 89.3%; in experiment [20], 69.9%.
Consider `O=C(CSC(=S)N1CCCCC1)Nc1ccccc1`, for which the growth in experiment [1] was 97.4%; in experiment [2] it was 94.5%; in [3], 101%; in experiment [4] it was 100%; in [5], 104%; in [6], 99.6%. Also, the growth in experiment [7] was 82.3%; in experiment [8] it was 87.9%; in experiment [9], 97%; in experiment [10], 112%; in experiment [11], 106%; in experiment [12], 90.2%. Further, the growth in experiment [13] is 101%; in experiment [14], 103%; in [15], 110%; in experiment [16], 93.3%; in [17], 103%; in experiment [18], 101%. Further, the figures for the growth in experiment [19] and in experiment [20] were 92.4% and 98.6%, respectively.

Values taken from PubChem BioAssay (NCI).
